Sampled rows, rich in hits. Any-hit rate of the full collection: about 7.7%.
Sm TGR inh: qHTS Assay for the Inhibitors of Schistosoma Mansoni Peroxiredoxins | AID 485364, 2010 | hit rate 3% among 360,000 | Potency, µM (series often up to 114 µM), usual class: inhibitors | purified TGR, DTNB reduction, TNB absorbance 405 nm | Schistosoma mansoni thioredoxin glutathione reductase (TGR), Q962Y6; also: nearly all actives have a fitted effect of over 60% in size
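TGR 20 nM + NADPH 100 uM (dispensed conc.), cpd preinc 15 min RT; start with NADPH (500 uM addition) then DTNB (15 mM addition). Kinetic TNB absorbance, 405 nm filter. Four-parameter Hill fit across titration.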
Giardia FBPA inh: qHTS Assay for Inhibitors of Fructose-1,6-bisphosphate Aldolase from Giardia Lamblia; A8B2U2; purified Giardia FBPA; Potency, µM (top dose mostly 59.6 µM), usual class: inhibitors; hit rate 0.71% among 290,000; also: nearly all actives have a fitted effect of over 55% in size
Target sequence (A8B2U2 whole entry, looked up): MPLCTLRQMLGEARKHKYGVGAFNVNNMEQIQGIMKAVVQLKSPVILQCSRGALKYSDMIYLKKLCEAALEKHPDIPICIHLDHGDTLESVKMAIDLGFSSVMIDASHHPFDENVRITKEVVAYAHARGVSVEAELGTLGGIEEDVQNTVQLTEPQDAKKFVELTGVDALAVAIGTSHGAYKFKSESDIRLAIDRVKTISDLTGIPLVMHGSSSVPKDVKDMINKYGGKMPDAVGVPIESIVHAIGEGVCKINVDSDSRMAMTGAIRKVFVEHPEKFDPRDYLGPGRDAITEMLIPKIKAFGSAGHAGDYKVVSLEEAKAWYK
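40 nM FBPA preincubated 10 min at RT with compound (up to 57.5 uM final), then substrate plus GAPDH/TPI/NAD/arsenate coupling and diaphorase/resazurin added. Fluorescence read after 20 min at RT, 525/598 nm.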
RE007 growth inh: qHTS Assay for Inhibitors of the HIV-1 protein Vpr; hit rate 0.21% among 360,000; Potency, µM (series often up to 92.2 µM), actives largely listed as inhibitors; S. pombe RE007 Vpr strain, BacTiter-Glo ATP luminescence, 24 h; active = well fitted falling curve with a large enough effect; inconclusive = small, poorly fitted or top-dose-only effect; inactive = no such curve, though single readings can be large or run the other way; also: nearly all actives have a fitted effect of over 50% in size
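Fission yeast RE007 carrying one integrated HIV-1 vpr copy, seeded at OD 0.01 in PMG+AL medium with 23 nL pinned compound. Grown 24 h at 30 degrees; viability read by BacTiter-Glo luminescence after 5 min.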
HCMV inh: qHTS Assay for inhibitors of the human cytomegalovirus (HCMV). HFF cells, HCMV-luciferase reporter, 72 h; active compounds read low. hit rate 4.5% among 410,000. activity change, negative = inhibition, % at 57.5 µM; in the data active = activity change below about -60%; inconclusive = no clear call, values can overlap the other calls; inactive = above about -39%
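Steps: HFFs plated, 16 h 37C; compounds added; HCMV-luciferase added to MOI 1 PFU/cell; 72 h 37C; OneGlo reagent, 5 min room temperature; luminescence read, normalized to controls.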
TbPYK inhibitor: qHTS of Trypanosoma Brucei Inhibitors; TbPYK enzyme, Kinase-Glo Plus ATP luminescence, 45 min; Potency, µM (top dose mostly 76.8 µM), most hits filed as inhibitors; hit rate 0.12% among 410,000; AID 624173, 2012; also: nearly all actives have a fitted effect of over 50% in size
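Luminescent Kinase-Glo Plus end-point after 45 min room-temperature reaction of T. brucei pyruvate kinase started with 130 uM ADP (final). Buffer TEA 50 mM pH 7.2 with KCl, MgCl2, BSA, Tween-20; titration-based qHTS with fitted concentration-effect curves.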
FMDV inh: High Throughput Screening for Foot and Mouth Disease Virus Antivirals | FMDV antiviral cell-based qHTS | Potency, µM (doses to about 57.9 µM), hits mostly inhibitors | hit rate 1.2% among 410,000 | AID 1159524, 2015; calls by dose curve; tested in HEK293T cells; also: read-out not given here; nearly all actives have a fitted effect of over 45% in size
Large screens that a line does not name were inactive. Unless noted, calls follow the shape of the dose curve; as a rule, active = well fitted curve in the direction sought with a large enough effect; inconclusive = small, poorly fitted or top-dose-only effect, or another doubt; inactive = no such curve, though single readings can be large; an effect the other way counts as inactive or inconclusive.

CC1CCN(c2ccc(C(=O)OCC(=O)NCCN3C(=O)CSC3=O)cc2[N+](=O)[O-])CC1	HCMV inh -78, FMDV inh inconclusive
CCCCCCCCCCCCC/C=C/[C@@H](O)[C@H](CO)NC(=O)CCCCCCC	none (no result: Sm TGR inh, RE007 growth inh, HCMV inh, TbPYK inhibitor)
O=S(=O)(c1ccc(Br)s1)N1CCN(c2ccc(F)cc2)CC1	Sm TGR inh 25µM
O=c1cc(C(F)(F)F)[nH]c2ccc(OC(F)(F)F)cc12	Giardia FBPA inh inconclusive, HCMV inh -95, FMDV inh inconclusive
O=C(N/N=C/c1ccccc1C(=O)O)c1cc(-c2ccc3c4c(cccc24)CC3)n[nH]1	HCMV inh -61
Nc1ccccc1-[n+]1c(-c2ccccc2)cc(-c2ccccc2)cc1-c1ccccc1	HCMV inh inconclusive, FMDV inh inconclusive
O=C(COC(=O)c1cccnc1)Nc1ccc2c(c1)OCO2	HCMV inh -84 (no result: Sm TGR inh)
O=C(Nc1ccc(Cl)cc1)C1CCN(c2nc3ccccc3nc2C(F)(F)F)CC1	none (no result: Giardia FBPA inh, RE007 growth inh)
COc1ccc(NC(=O)C2CCN(S(=O)(=O)c3ccc4[nH]c(=O)ccc4c3)CC2)cc1Cl	none (no result: Giardia FBPA inh, RE007 growth inh)
Cc1ccc(-c2c(C#N)c(N)nc3c2CCCC3)o1	Sm TGR inh 25µM
CC(C)CO/N=C1/C[C@@H](O)[C@@H](O)[C@@H]2[C@@H]3C(=O)N(C4CCCCC4)C(=O)[C@H]3CC[C@@H]12	none (no result: Sm TGR inh, RE007 growth inh, HCMV inh, TbPYK inhibitor, FMDV inh)
COC(=O)C1C=C2c3cccc4[nH]cc(c34)CC2N(C)C1 (stereo unspecified)	Sm TGR inh 10µM, Giardia FBPA inh inconclusive (no result: RE007 growth inh, HCMV inh, TbPYK inhibitor, FMDV inh)
CS(=O)(=O)N(CC(=O)Nc1ccc(Br)cc1)c1ccccc1Br	none (no result: Giardia FBPA inh, RE007 growth inh)
COc1ccc(Cn2nnnc2C(c2cc3ccc(OC)cc3[nH]c2=O)N2CCCCCC2)cc1 (stereo unspecified)	Sm TGR inh 18µM
COc1cccc(/C=C/C(=O)OCC(=O)Nc2ccc3c(c2)OCO3)c1	HCMV inh -97 (no result: Sm TGR inh, Giardia FBPA inh)
CCOC(=O)CN(c1sc(C)c(C)c1C(=O)OCC)S(=O)(=O)c1ccc(C)cc1	HCMV inh -65 (no result: Sm TGR inh, Giardia FBPA inh)
O=C1N(Cc2cccnc2)C[C@@H]2C[C@@H](c3ccc(C(F)(F)F)cc3)N3CCC[C@@]123	none
O=C1N(Cc2cccnc2)C[C@@H]2C[C@@H](c3cccc(Oc4ccccc4)c3)N3CCC[C@@]123	HCMV inh -67, FMDV inh inconclusive
O=C(Nc1ccc(Cl)cc1)c1cc2c(cc1O)[nH]c1ccccc12	HCMV inh -81, FMDV inh inconclusive
C=C1CCN(CC(=O)OC)S(=O)(=O)c2ccccc21	Sm TGR inh 32µM
COCc1ccc([C@@H]2C[C@H]3CN(Cc4cccnc4)C(=O)[C@]34CCCN24)o1	Sm TGR inh 45µM
O=C1[C@H](c2ccccc2)[C@@H](c2ccncc2)N1c1ccncc1	none (no result: Sm TGR inh, Giardia FBPA inh, RE007 growth inh, TbPYK inhibitor, FMDV inh)
Cc1ccc(-c2cc(C(=O)N/N=C/c3c(C)nn(-c4ccccc4)c3C)[nH]n2)cc1	HCMV inh -98 (no result: RE007 growth inh, TbPYK inhibitor, FMDV inh)
Cc1[nH]c(=S)[nH]c(=O)c1CCCO	none
COC(=O)c1ccc(NC(=O)CSc2nncn2-c2ccccn2)cc1	HCMV inh -72
CCCN1C(=O)/C(=C/c2ccncc2)SC1=S	none
CCOC(=O)c1ccc(N2C(=O)c3n[nH]c(C)c3C2c2ccc(OC)c(OC)c2)cc1 (stereo unspecified)	Sm TGR inh inconclusive
Cn1cc(Br)c(NC(=O)/C=C/C(=O)O)n1	Sm TGR inh 0.63µM, Giardia FBPA inh inconclusive
c1cncc(CNc2ccc3c(c2)OCO3)c1	Sm TGR inh 16µM, Giardia FBPA inh inconclusive, TbPYK inhibitor inconclusive
O=C(OCc1nc2scc(-c3ccccc3)c2c(=O)[nH]1)c1cc([N+](=O)[O-])ccc1Cl	FMDV inh 40µM
CC(C)C[C@H]1CN([C@@H](CC(C)C)CN2CCCC2CN2C(=S)NC[C@@H]2Cc2ccc(O)cc2)C(=S)N1CC1CCCCC1 (stereo partly specified)	HCMV inh -107, FMDV inh inconclusive (no result: Sm TGR inh, Giardia FBPA inh)
CC1CCc2c(sc(NC(=O)c3cc(-c4ccc(F)cc4)on3)c2C(N)=O)C1 (stereo unspecified)	none (no result: Giardia FBPA inh, RE007 growth inh)
CCc1[nH]c(=O)[nH]c1C(C)S(=O)(=O)c1ccc(C)cc1 (stereo unspecified)	Sm TGR inh 0.28µM
N#Cc1c(-c2ccncc2)cc(-c2ccc(F)cc2)nc1N	none
Cc1ccc(NC(=O)Cn2cnc3sc(C)c(S(=O)(=O)N4CCN(c5ncccn5)CC4)c3c2=O)cc1F	none (no result: Giardia FBPA inh, RE007 growth inh)
O=C(Nc1ccn(Cc2ccccc2F)n1)c1ccc(COc2ccccc2Cl)cc1	HCMV inh -98, FMDV inh inconclusive
Cc1nc2n(n1)C(c1ccccc1)C1=C(CC(c3ccco3)CC1=O)N2 (stereo unspecified)	Sm TGR inh 56µM
Cc1ccc([N+](=O)[O-])cc1N=Nc1c(-c2ccc([N+](=O)[O-])cc2)[nH]n(C(N)=S)c1=O	FMDV inh 2.5µM (no result: HCMV inh)
CCOC(=O)c1ccc(N2C(=O)c3n[nH]c(-c4ccco4)c3C2c2ccc(OC)cc2OC)cc1 (stereo unspecified)	HCMV inh -105, FMDV inh inconclusive (no result: Giardia FBPA inh, RE007 growth inh)
COc1ccc(CCNC(=O)CCCCn2c(=O)c3ccccc3n(Cc3ccc(Cl)cc3)c2=O)cc1OC	none (no result: Giardia FBPA inh, RE007 growth inh)
COc1cc(/C=C2\CC/C(=C\c3ccc(OCCO)c(OC)c3)C2=O)ccc1OCCO	HCMV inh inconclusive, FMDV inh 35µM (no result: Sm TGR inh)
O=[N+]([O-])c1ccc(N=Cc2ccc(Br)c([N+](=O)[O-])c2)cc1	Sm TGR inh 32µM, HCMV inh inconclusive
Cc1ccc(-n2c3c(c(=O)[nH]c2=O)C(NS(=O)(=O)c2ccc(C)cc2)(C(F)(F)F)C(=O)N3)cc1 (stereo unspecified)	none
Cc1ccc(C(=O)OCC(=O)NCCN2C(=O)CSC2=O)cc1[N+](=O)[O-]	none (no result: Sm TGR inh, Giardia FBPA inh)
COc1ccc2c(c1)c1c(c(=O)n(-c3cccc(C)c3)c(=O)n1CC(=O)NCCC1=CCCCC1)n2C	none (no result: Giardia FBPA inh, RE007 growth inh)
COc1ccc(/C=C2\CCC/C(=C\c3ccc(OC)c(OC)c3OC)C2=O)c(OC)c1OC	FMDV inh inconclusive
Cc1ccc(-c2cc(C(=O)NCCCN3CCOCC3)no2)cc1	HCMV inh -67, FMDV inh inconclusive
Cc1nn(C)c2c1c(-c1ccccc1)cc(=O)n2C(C)C(=O)NCCc1ccc(Cl)cc1 (stereo unspecified)	none (no result: Giardia FBPA inh, RE007 growth inh)
Cc1[nH]n(-c2ccccc2)c(=O)c1N=Nc1ccc(C(=O)O)cc1	none
COc1ccc(OCC(=O)Nc2ccc3c(c2)N(C)C(=O)c2ccccc2S3)cc1	FMDV inh inconclusive (no result: Giardia FBPA inh, RE007 growth inh)
